Data reported in PubChem BioAssay (Tox21).
Where “and” joins values, the source holds several entries; their conditions need not be identical. Equal entries are not always repeated. Records with an inconclusive call do not appear. Where a call stands in place of a potency, no number is given. Calls of active or inactive are those of the source. The call rests on the fitted dose curve; in most records, active means well fitted inhibition curve with a large enough effect in the signal ratio in the repeat runs (not every such curve was filed as active); inconclusive means weak or mixed curves, or effect the other way; inactive means no such curve, though single readings can be large or run the other way; the % refers to the signal ratio.
Potency means the concentration at half of the fitted maximal effect.

Each compound was assayed against Androgen receptor (Homo sapiens) (UniProt P10275) (assay: qHTS assay to identify small molecule antagonists of the androgen receptor (AR) signaling pathway (AID 743035)). Conditions: HEK293 AR-UAS-bla, R1881-stimulated, beta-lactamase FRET, 16 h; series mostly up to 58.5 µM.
Androgen receptor (Homo sapiens), sequence (P10275 whole entry, looked up): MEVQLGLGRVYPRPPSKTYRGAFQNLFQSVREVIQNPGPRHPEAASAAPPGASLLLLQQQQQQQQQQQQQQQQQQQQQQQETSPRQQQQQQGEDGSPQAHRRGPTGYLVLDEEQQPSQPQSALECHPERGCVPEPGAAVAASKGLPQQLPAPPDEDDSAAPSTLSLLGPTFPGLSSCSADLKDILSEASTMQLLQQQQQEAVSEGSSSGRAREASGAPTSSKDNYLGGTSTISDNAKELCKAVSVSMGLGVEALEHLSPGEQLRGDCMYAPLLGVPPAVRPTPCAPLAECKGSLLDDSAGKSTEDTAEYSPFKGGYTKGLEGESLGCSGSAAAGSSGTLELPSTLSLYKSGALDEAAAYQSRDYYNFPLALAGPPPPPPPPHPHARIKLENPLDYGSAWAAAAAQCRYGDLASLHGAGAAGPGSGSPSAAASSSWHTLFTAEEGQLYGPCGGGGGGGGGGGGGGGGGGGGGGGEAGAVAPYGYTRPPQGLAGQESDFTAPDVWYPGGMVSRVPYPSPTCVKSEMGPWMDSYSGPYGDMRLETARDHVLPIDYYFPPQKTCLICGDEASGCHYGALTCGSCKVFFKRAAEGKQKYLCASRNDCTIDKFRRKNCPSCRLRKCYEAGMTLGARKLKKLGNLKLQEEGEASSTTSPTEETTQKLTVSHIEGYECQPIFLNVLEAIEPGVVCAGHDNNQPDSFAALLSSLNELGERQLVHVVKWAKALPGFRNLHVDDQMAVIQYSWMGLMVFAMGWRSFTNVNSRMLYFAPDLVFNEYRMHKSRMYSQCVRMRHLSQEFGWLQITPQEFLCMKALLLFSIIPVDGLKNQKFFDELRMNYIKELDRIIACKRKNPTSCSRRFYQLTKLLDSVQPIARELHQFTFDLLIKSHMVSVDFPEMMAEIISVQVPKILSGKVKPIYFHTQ
From the text: National Center for Advancing Translational Sciences [NCATS]
NIH Chemical Genomics Center [NCGC]
U.S. Environmental Protection Agency [EPA]
National Institutes of Environmental Health Sciences [NIEHS]
National Toxicology Program [NTP]
U.S. Food and Drug Administration [FDA]
Androgen receptor (AR), a nuclear hormone receptor, plays a critical role in AR-dependent prostate cancer and other androgen related diseases. Endocrine disrupting chemicals (EDCs) and their interactions with steroid hormone receptors like AR may cause disruption of normal endocrine function as well as interfere with metabolic homeostasis, reproduction, developmental and behavioral functions. To identify the compounds that inhibit AR signaling, GeneBLAzer AR-UAS-bla-GripTite cell line (Invitrogen, Carlsbad, CA, USA) containing a beta-lactamase reporter gene under control of an Upstream Activator Sequence (UAS) stably integrated into HEK293 cells was used to screen the Tox21 10K compound library.
Tox21 Assay Protocol Summary:
AR-bla cells were dispensed at 2,000 cells/5 uL of assay medium per well into black wall/clear-bottom 1536-well plates using a Multidrop Combi (ThermoFisher Scientific, Waltham, MA) dispenser. After the assay plates were incubated at a 37C and 5% CO2 for 4 hr, 23 nL of compounds dissolved in DMSO, positive controls or DMSO only was transferred to the assay plate by a Pintool station (Kalypsys, San Diego, CA), followed by addition of 1 uL of agonist (R1881) in culture medium using a Bioraptr Flying Reagent Dispenser (FRD) workstation (Beckman Coulter, Indianapolis, IN, USA). The plates were incubated at a 37C and 5% CO2 for 16 h. After 1 uL of LiveBLAzerTM B/G FRET substrate was added using a Bioraptr FRD, the plates were incubated at room temperature for 2 h and fluorescence intensity was measured by an Envision plate reader (PerkinElmer, Shelton, CT).
With CC(=O)O[C@H]1C[C@H](O[C@H]2[C@@H](O)C[C@H](O[C@H]3[C@@H](O)C[C@H](O[C@H]4CC[C@@]5(C)[C@H](CC[C@@H]6[C@@H]5C[C@@H](O)[C@]5(C)[C@@H](C7=CC(=O)OC7)CC[C@]65O)C4)O[C@@H]3C)O[C@@H]2C)O[C@H](C)[C@H]1O[C@@H]1O[C@H](CO)[C@@H](O)[C@H](O)[C@H]1O the Potency was 0.301 µM (active). In the case of C[C@]12CC[C@H]3[C@@H](CCC4=C(Cl)C(=O)CC[C@@]43C)[C@@H]1CC[C@@H]2O, the Potency is reported as “inactive”. For O=C(O)CCCO, the Potency was “inactive”. With OC(c1ccccc1)(c1ccccc1)C1CN2CCC1CC2 (stereo not given) the Potency was “inactive”. With C=CCN1CC[C@]23c4c5ccc(O)c4O[C@H]2[C@@H](O)C=C[C@H]3[C@H]1C5 the Potency was “inactive”. For COC(=O)[C@@H]1[C@H]2CC[C@@H](C[C@H]1OC(=O)c1ccccc1)N2C, the Potency was “inactive”. With CCCCCN(C)CCC(O)(P(=O)(O)O)P(=O)(O)O the Potency was “inactive”. In the case of Cc1ccccc1-n1c(CF)nc2ccc(N)cc2c1=O, the Potency is reported as “inactive”. With CCOC(=O)C(O)(c1ccc(Cl)cc1)c1ccc(Cl)cc1 the Potency was 19.5 µM (active). CN1CCCC(=C(c2cccs2)c2cccs2)C1 was tested, and the Potency was “inactive”. With C[N+]1([O-])[C@@H]2CC(OC(=O)[C@H](CO)c3ccccc3)C[C@H]1[C@@H]1O[C@@H]12 (stereo not given in full) the Potency was “inactive”. CNC(C)CC1CCCCC1 (stereo not given) was tested, and the Potency was “inactive”. With CCC(=O)O[C@]1(c2ccccc2)CCN(C)C[C@H]1C the Potency was “inactive”. C[C@@H](Cc1ccccc1)N(C)C was tested, and the Potency was “inactive”. With CC(C)CCC(=O)O[C@H]1CC[C@H]2[C@@H]3CCC4=CC(=O)CC[C@]4(C)[C@H]3CC[C@]12C the Potency was “inactive”. O=C1Nc2ccc(Cl)cc2C(c2ccccc2Cl)=NC1O (stereo not given) was tested, and the Potency was “inactive”. Oc1cccc[c]1[Hg][Cl] was tested, and the Potency was 6.74 µM (active). C[C@]12CCC(=O)C=C1C=C[C@@H]1[C@@H]2CC[C@@]2(C)[C@H]1CC[C@@]2(O)CCC(=O)O was tested, and the Potency was “inactive”. With c1cc2c(c(NC3=NCCN3)c1)CCCC2 the Potency was “inactive”. For C/C(=C\c1csc(C)n1)[C@@H]1C[C@@H]2O[C@]2(C)CCC[C@H](C)[C@H](O)[C@@H](C)C(=O)C(C)(C)[C@@H](O)CC(=O)O1, the Potency was 0.0239 µM (active). For COC(=O)[C@H]1[C@@H](OC(=O)c2ccccc2)C[C@@H]2CC[C@H]1N2C, the Potency was “inactive”. For C[C@@H](N)C(=O)c1ccccc1, the Potency was “inactive”. In the case of C[C@@H]1[C@H](O)[C@@H](C)/C=C/C=C/CC/C=C/C=C/C=C/C=C/[C@H](O[C@H]2O[C@@H](C)[C@H](O)[C@@H](N)[C@H]2O)CC2O[C@](O)(C[C@@H](O)[C@H](O)CC[C@@H](O)C[C@@H](O)C[C@@H](O)CC(=O)O[C@H]1C)C[C@H](O)[C@H]2C(=O)O, the Potency is reported as “inactive”. For O=C1CCCCC1CN1CCCCC1 (stereo not given), the Potency was “inactive”. With [2H]C([2H])([2H])[C@H](N)Cc1ccccc1 the Potency was “inactive”. With Nc1ccc([N+](=O)[O-])cc1 the Potency was 43.6 µM (active). In the case of C[C@@H]1[C@@H]2Cc3ccc(O)cc3[C@@]1(C)CCN2CC1CC1, the Potency is reported as “inactive”. For CCN(CC)C(=O)N[C@H]1C[C@@H]2c3cccc4[nH]cc(c34)C[C@H]2N(C)C1, the Potency was “inactive”. CC1(C)S[C@@H]2[C@H](N)C(=O)N2[C@H]1C(=O)O was tested, and the Potency was “inactive”. For C[C@]12CC[C@H](O)C[C@H]1CC[C@@H]1[C@@H]2CC[C@]2(C)[C@@H](c3ccc(=O)oc3)C[C@H]3O[C@]132, the Potency was 6.01 µM (active). In the case of O=C1CN(O)C(c2ccccc2)=c2cc(Cl)ccc2=N1, the Potency is reported as “inactive”. C[C@]12CC[C@@H]3c4ccc(OC(=O)N(CCCl)CCCl)cc4CC[C@H]3[C@@H]1CC[C@@H]2OP(=O)(O)O was tested, and the Potency was 10.7 µM (active) and 19 µM (active). For Oc1cc[c]([Hg][Cl])cc1, the Potency was 19 µM (active). CN[C@@H]1C[C@@H](c2ccc(Cl)c(Cl)c2)c2ccccc21 was tested, and the Potency was “inactive”. CCCC(=O)OC(C(Cl)(Cl)Cl)P(=O)(OC)OC (stereo not given) was tested, and the Potency was “inactive”. NCC(O)c1cccc(O)c1 (stereo not given) was tested, and the Potency was “inactive”. With C[N+]1(C)CCCCC1COC(=O)C(O)(c1ccccc1)c1ccccc1 (stereo not given) the Potency was “inactive”. C[C@@H](CO)NC(=O)[C@@H]1C=C2c3cccc4[nH]cc(c34)C[C@H]2N(C)C1 was tested, and the Potency was “inactive”. With NC(=O)CN1CC(O)CC1=O (stereo not given) the Potency was “inactive”. O=C1CCO1 was tested, and the Potency was “inactive”.
